The values below come from PubChem BioAssay (NCI).

Some test systems named below: RXF 393 renal; SK-MEL-28 melanoma; CCRF-CEM leukemia; SR leukemia; OVCAR-4 ovarian; BT-549 breast; MDA-MB-435 melanoma; SW-620 colon; MCF7 breast; HCC-2998 colon; KM12 colon; HOP-92 NSCLC; SK-MEL-5 melanoma; HCT-116 colon; T-47D breast; ACHN renal; NCI-H522 lung.
What all share (assay): NCI-60 one-dose screen, 48 h (100 = growth as untreated, 0 = no growth, -100 = all killed)
What all share (conditions): 10 µM

This is part of a sample that, as a whole, favours compounds with a hit. Of some 83,000 tested, about 20% had one in any assay.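 Step 1: grow cells in 96-well plates. Step 2: add test compound at a single concentration. Step 3: incubate 48 h. Step 4: record percent growth.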 Values without a mark were called inactive. Activity calls are given as the source filed them. The calls were made as follows: active = growth percent below 10; inactive = the rest.

For the molecule `Cn1cc(/C=C(/SS/C(=C/c2cn(C)c3cccc(C(=O)O)c23)C(=O)O)C(=O)O)c2c(C(=O)O)cccc21`, the growth is 112% in the assay on RXF 393 renal; 98.3% in the assay with SK-MEL-28 melanoma; 106% in the assay on CCRF-CEM leukemia; 98.7% with SR leukemia; 99.6% in the assay with OVCAR-4 ovarian; 114% with BT-549 breast. For the same molecule, the growth in the assay with MDA-MB-435 melanoma was 98%; with SW-620 colon, 116%; with MCF7 breast, 92.6%; with HCC-2998 colon, 99.8%.
Consider `CC(C)(C)c1cc(/C=C2\S/C(=N/c3ncn[nH]3)NC2=O)cc(C(C)(C)C)c1O`, for which the growth is -17.5% (active) in the assay on RXF 393 renal; 11% with CCRF-CEM leukemia; 6.04% (active) with SR leukemia; 33.8% in the assay with OVCAR-4 ovarian; -2.05% (active) with BT-549 breast; 11.9% with MDA-MB-435 melanoma. Also, the growth in the assay on SW-620 colon was 15.1%; with MCF7 breast, 8.22% (active); in the assay on HCC-2998 colon, 14.5%; in the assay with KM12 colon it was 20.2%.
For the molecule `COc1ccc2[nH]cc(-c3nc(N)nnc3-c3cn(C)c4ncc(Br)cc34)c2c1`, the growth was -2.43% (active) in the assay with HOP-92 NSCLC; -14% (active) in the assay on RXF 393 renal; -50.1% (active) in the assay with SK-MEL-5 melanoma; 1.4% (active) in the assay with CCRF-CEM leukemia; 3% (active) in the assay with SR leukemia; 37.4% with OVCAR-4 ovarian. Also, the growth was -38.5% (active) with BT-549 breast; -38.8% (active) in the assay on MDA-MB-435 melanoma; 17.8% in the assay with SW-620 colon; 4.79% (active) in the assay with MCF7 breast; 1.45% (active) with HCT-116 colon; 11.8% with HCC-2998 colon. For the same molecule, the growth in the assay with KM12 colon was 5.71% (active).
With `Cn1cc(-c2nc(N)nnc2-c2c[nH]c3ccccc23)c2cc(Br)cnc21`, the growth was 6.16% (active) in the assay with RXF 393 renal; 39.8% with SK-MEL-28 melanoma; 20.5% in the assay with CCRF-CEM leukemia; 32.1% in the assay with OVCAR-4 ovarian; 65.2% in the assay on T-47D breast; -29.6% (active) in the assay on BT-549 breast. For the same molecule, the growth in the assay on MDA-MB-435 melanoma was -25.2% (active); with SW-620 colon it was 24.7%; in the assay with MCF7 breast, 4.57% (active); in the assay with HCT-116 colon, 7.04% (active); in the assay with HCC-2998 colon, -35% (active); in the assay on KM12 colon, 13.1%.
Turning to `O=C(Nc1ccc(OCc2ccc(Cl)cc2)cc1)Nc1ccc(Cl)c(C(F)(F)F)c1`, the growth was -21% (active) in the assay with RXF 393 renal; -81.4% (active) with SK-MEL-5 melanoma; 2.46% (active) in the assay with SR leukemia; 13.8% in the assay with OVCAR-4 ovarian; 3.95% (active) in the assay on T-47D breast; -17% (active) in the assay with BT-549 breast. Besides, the growth is 14.2% in the assay on MDA-MB-435 melanoma, 25.1% with SW-620 colon, 1.78% (active) in the assay with MCF7 breast and 3.51% (active) with HCC-2998 colon.
For the molecule `COc1cccc(C(=O)CSc2nc(-c3ccc(OCc4ccccc4)c(OC)c3)c(C#N)c(=O)[nH]2)c1`, the growth in the assay on RXF 393 renal was 93%; with SK-MEL-5 melanoma, 98.5%; in the assay with ACHN renal it was 99.9%; in the assay on CCRF-CEM leukemia, 101%; in the assay on OVCAR-4 ovarian, 96.8%; in the assay with T-47D breast, 90.7%. Besides, the growth is 102% in the assay with BT-549 breast; 95.7% in the assay on MDA-MB-435 melanoma; 102% in the assay with SW-620 colon; 91.3% with MCF7 breast; 111% in the assay with HCC-2998 colon; 104% in the assay with KM12 colon.
For the molecule `Cc1ccc2sc3c(c2c1)Oc1nc[nH]c(=O)c1C3c1cccc(F)c1` (configuration not stated), the growth in the assay on NCI-H522 lung was 82.8%; in the assay on RXF 393 renal, 109%; in the assay with CCRF-CEM leukemia, 107%; with OVCAR-4 ovarian, 91.7%; in the assay on BT-549 breast it was 95.5%; in the assay with MDA-MB-435 melanoma it was 96.1%. Also, the growth is 102% with SW-620 colon, 60.9% in the assay with MCF7 breast, 118% with HCC-2998 colon and 100% in the assay on KM12 colon.
With `COc1ccc(C2c3sc4ccc(C)cc4c3Oc3nc[nH]c(=O)c32)cc1` (configuration not stated), the growth with RXF 393 renal is 85.7%; in the assay with SK-MEL-5 melanoma, 88.8%; in the assay on CCRF-CEM leukemia it was 91.7%; with OVCAR-4 ovarian, 85.3%; in the assay with BT-549 breast, 77.9%; in the assay with MDA-MB-435 melanoma, -0.755% (active). In addition, the growth with SW-620 colon was 67.1%; in the assay on MCF7 breast, 69.6%; in the assay on HCC-2998 colon, 94%; in the assay with KM12 colon, 61.1%.
`Cn1cc(-c2nnc(N)nc2-c2c[nH]c3ccccc23)c2cc(Br)cnc21`: the growth in the assay on NCI-H522 lung is 15.1%; with RXF 393 renal it was -20.1% (active); with OVCAR-4 ovarian, 46.5%; in the assay with BT-549 breast it was 17%; in the assay with MDA-MB-435 melanoma, 5.61% (active); in the assay with SW-620 colon it was 57.8%. Also, the growth with MCF7 breast was 14%; with HCC-2998 colon, -27% (active).
As for `CCOC(=O)C1=C(N)N(c2ccc(C)cc2)C2=C(C(=O)CC(C)(C)C2)C1c1ccccc1Br` (configuration not stated), the growth in the assay on HOP-92 NSCLC was 71.6%; with RXF 393 renal it was 86.5%; in the assay with SK-MEL-5 melanoma it was 77.4%; in the assay on CCRF-CEM leukemia it was 39.5%; with SR leukemia it was 65.7%; in the assay with OVCAR-4 ovarian, 83.2%. Besides, the growth is 69.6% in the assay with T-47D breast; 93.9% in the assay with BT-549 breast; 82.6% in the assay with MDA-MB-435 melanoma; 46% in the assay with SW-620 colon; 56.6% in the assay with MCF7 breast; 40.6% with HCT-116 colon. The growth with HCC-2998 colon was 89.4%; in the assay with KM12 colon, 83.8%.
As to `COc1ccc(NCc2cn(-c3ccc(C(=O)O)cc3)nc2-c2ccc(F)cc2)cc1C(F)(F)F`, the growth was 68.3% with HOP-92 NSCLC; 75.4% in the assay on RXF 393 renal; 33.3% with SK-MEL-28 melanoma; 41.6% in the assay with CCRF-CEM leukemia; 50.7% with SR leukemia; 57.2% with OVCAR-4 ovarian. Besides, the growth in the assay on BT-549 breast is 33.2%; with MDA-MB-435 melanoma, 36.8%; in the assay with SW-620 colon, 60.1%; in the assay with MCF7 breast, 30.5%; with HCC-2998 colon, 51.7%.
As for `Cc1ccc2c(c1)C(=O)/C(=C/c1ccc([N+](=O)[O-])cc1)S2`, the growth in the assay with RXF 393 renal is 109%; in the assay on SK-MEL-5 melanoma it was 95.1%; with ACHN renal, 102%; in the assay on CCRF-CEM leukemia it was 109%; in the assay on OVCAR-4 ovarian, 83.4%; with T-47D breast, 86.3%. For the same molecule, the growth is 101% in the assay on BT-549 breast; 98.9% with MDA-MB-435 melanoma; 49.4% with SW-620 colon; 3.81% (active) with MCF7 breast; 103% in the assay with HCC-2998 colon; 105% with KM12 colon.
